Test results as given in PubChem BioAssay (EPA / NIEHS).
Records with an inconclusive call do not appear. The source made the active and inactive calls. Rule for the calls: active = hit-call score of the fitted dose curve at least 0.9, where 1 is the maximum; inconclusive = response in the unintended direction; inactive = score below 0.9.

Molecular target: Oxysterols receptor LXR-beta (Homo sapiens) (UniProt P55055)
Assay: ATG_LXRb_TRANS: Attagene TRANS-FACTORIAL HepG2 Assay for human Liver X Receptor beta (LXRb) (AID 2282981)
Conditions: HepG2 Attagene TRANS GAL4-LXRb reporter, mRNA
In short: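 Readout: fluorescent reporter mRNA fragments resolved by capillary electrophoresis after RT-PCR. System: transiently transfected human HepG2, exogenous LXRb-Gal4 chimera driving GAL4-UAS reporter, 24 h dosing. Activity fitted upward against DMSO baseline.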

Sequence of Oxysterols receptor LXR-beta (Homo sapiens) (P55055 whole entry, looked up): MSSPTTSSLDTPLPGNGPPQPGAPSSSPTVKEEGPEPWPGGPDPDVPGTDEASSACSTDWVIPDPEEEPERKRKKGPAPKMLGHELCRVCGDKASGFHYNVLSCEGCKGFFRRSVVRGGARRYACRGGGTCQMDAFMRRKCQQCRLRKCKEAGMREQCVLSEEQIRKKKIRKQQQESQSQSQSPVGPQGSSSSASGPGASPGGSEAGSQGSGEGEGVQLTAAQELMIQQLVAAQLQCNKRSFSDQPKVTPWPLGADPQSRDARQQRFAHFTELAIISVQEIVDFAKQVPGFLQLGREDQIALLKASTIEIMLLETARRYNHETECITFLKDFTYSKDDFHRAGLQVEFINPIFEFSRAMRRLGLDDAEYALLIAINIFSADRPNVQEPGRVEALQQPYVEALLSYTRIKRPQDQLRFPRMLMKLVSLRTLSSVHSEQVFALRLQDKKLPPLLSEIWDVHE

outcome, inactive:
CCCCC(CC)COC(=O)c1ccc(O)cc1 (configuration not stated)
CCOC(=O)[C@@H](C)Oc1ccc(Oc2nc3ccc(Cl)cc3o2)cc1
CC(C)(C)OC(=O)c1ccc(O)cc1
COC(=O)c1ccc(OC)cc1
CCC(Cl)C(Cl)C(Cl)CC(Cl)C(Cl)C(C)Cl (configuration not stated)
COC(C)(C)CC(C)=O
CC(=O)O[C@H]1C[C@@H]2CC[C@@]1(C)C2(C)C
CC(=O)O[C@@H]1C[C@@H]2CC[C@@]1(C)C2(C)C
NCC1CCCC(CN)C1 (configuration not stated)
CCCCCCCCSCCO
CCc1cc(C(C)(C)C)c(O)c(C(C)(C)C)c1
C=CC(C)(O)CCC=C(C)C (configuration not stated)
CCC1(c2ccccc2)C(=O)NCNC1=O
Cc1cc(C)nc(NS(=O)(=O)c2ccc(N)cc2)n1
Cc1cc(=O)oc2cc(N(C)C)ccc12
CC1(C)O[C@@H]2C[C@H]3[C@@H]4CCC5=CC(=O)C=C[C@]5(C)[C@@]4(F)[C@@H](O)C[C@]3(C)[C@]2(C(=O)CO)O1
O=C(Nc1ccc([N+](=O)[O-])cc1)Nc1ccc([N+](=O)[O-])cc1 (tested in a mixture with another compound)
Cc1ccc(S(=O)(=O)Oc2ccc(N=Nc3ccc(-c4ccc(N=Nc5c(O)ccc6cc(S(=O)(=O)O)cc(S(=O)(=O)O)c56)c(C)c4)cc3C)cc2)cc1
CCCCCCCCCCCCN1CCCCCC1=O
CC1(C)C2=CCCC(C)(C)[C@]23CC[C@H]1C3
CCCCCCC(C)Nc1ccc(Nc2ccccc2)cc1 (configuration not stated)
CC(C=O)Cc1ccc(C(C)(C)C)cc1 (configuration not stated)
